± gives the standard deviation of the averaged measurements.
The compounds below were run on Caenorhabditis elegans N2 (assay: egg-laying rate relative to DMSO control (serotonin + nicotine background) (fraction of control); higher = more egg-laying). Conditions: background: 12.3 mM serotonin + 7.7 mM nicotine; 60 µM; 1 h.
Experimental: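 About 20 young-adult wild-type C. elegans (N2) per well in 96-well plates were exposed to 60 uM compound for 1 h at room temperature, either in M9 buffer (to find stimulators) or in 12.3 mM serotonin + 7.7 mM nicotine (NS, to find inhibitors). Eggs per worm per hour were counted by automated imaging and normalised to the mean of proximal DMSO control wells. Values average the primary screen and two retests of the worm-active (wactive) Egl modulators.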
With `CCOc1ccc(C(=O)c2cccs2)cc1` [wact-471] the egg-laying rate was 1.02 ± 0.22. Compound `Cc1ccccc1C(=O)NCCSC1CCCCC1` [wact-494] has an egg-laying rate of 0.524 ± 0.2. `Cc1ccccc1C(=O)NCCc1ccccc1` [wact-406] showed an egg-laying rate of 0.394 ± 0.22. `O=[N+]([O-])c1ccc(-n2ccc3ccccc32)cc1` [wact-213] showed an egg-laying rate of 0.444 ± 0.061. `Fc1ccc(-c2cn3ccsc3n2)cc1` [wact-433] was tested, and the egg-laying rate was 0.471 ± 0.016. In the case of `Ic1cccc(-c2nnc(-c3ccccc3)o2)c1` [wact-51], the egg-laying rate is reported as 0.995 ± 0.094. Compound `c1csc(-c2cnc3ccccc3n2)c1` [wact-21] has an egg-laying rate of 0.816 ± 0.081. Compound `Clc1ccc(-c2cn3ccsc3n2)cc1` [wact-1] has an egg-laying rate of 0.584 ± 0.24. Compound `CCCCOC(=O)Nc1ccc([N+](=O)[O-])cc1` [wact-419] has an egg-laying rate of 0.733 ± 0.18. With `O=[N+]([O-])c1ccc(N2CCc3ccccc3C2)nc1` [wact-421] the egg-laying rate was 0.435 ± 0.099. `O=[N+]([O-])c1ccc(N2CCN(CC3CC=CCC3)CC2)cc1` (stereo not given) [wact-47] showed an egg-laying rate of 1.13 ± 0.076. For `c1ccc(CSc2nnc(-c3ccccc3)o2)cc1` [wact-38], the egg-laying rate was 0.966 ± 0.24. `CCc1ccc(-c2cn3ccsc3n2)cc1` [wact-434] was tested, and the egg-laying rate was 0.474 ± 0.18. `O=C(Nc1cccc(Cl)c1)N1CCN(c2ccc([N+](=O)[O-])cc2)CC1` [wact-31] was tested, and the egg-laying rate was 1.03 ± 0.29. `CCSc1nnc(-c2ccc(Cl)cc2Cl)o1` [wact-4] was tested, and the egg-laying rate was 0.795 ± 0.052. `O=[N+]([O-])c1ccc(N2CCN(CC3CCCCC3)CC2)cc1` [wact-45] was tested, and the egg-laying rate was 0.994 ± 0.16. For `Cc1ccc(-c2cnc(-c3ccncc3)o2)cc1` [wact-23], the egg-laying rate was 0.55 ± 0.19. Compound `CCC1CCC(N2CCN(c3ccc([N+](=O)[O-])cc3)CC2)CC1` (stereo not given) [wact-6] has an egg-laying rate of 0.999 ± 0.56. With `O=[N+]([O-])c1ccc(CSc2ccc(Cl)cc2)cc1` [wact-3] the egg-laying rate was 0.473 ± 0.36. With `Brc1cccc(-c2cn3ccccc3n2)c1` [wact-435] the egg-laying rate was 0.712 ± 0.25. For `COc1ccc(C=Cc2ccccn2)cc1` [wact-622], the egg-laying rate was 0.373 ± 0.18. `O=[N+]([O-])c1ccc(N2CCN(CC3CC4C=CC3C4)CC2)cc1` (stereo not given) [wact-46] gave an egg-laying rate of 1.34 ± 0.22. Compound `O=C(Nc1ccc(I)cc1)c1ccco1` [wact-27] has an egg-laying rate of 0.759 ± 0.099. Work on `Cc1ccn2cc(-c3ccc(F)cc3)nc2c1` [wact-436] yielded an egg-laying rate of 0.478 ± 0.25. `O=C1CC(N2CCN(c3ccc([N+](=O)[O-])cc3)CC2)C(=O)N1c1ccccc1F` (stereo not given) [wact-56] gave an egg-laying rate of 1.06 ± 0.17.

From the supplement of paper PMC9402605
